In PubChem BioAssay (NCI) one finds growth data, which are given here for 13 molecules.

Structures are written as SMILES. This is part of a sample that, as a whole, favours compounds with a hit. Of some 83,000 tested, about 20% had one in any assay.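 96-well plates, one dose, 48 hours. Percent growth reported; active if below 10.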 A number with no mark means an inactive call. Active and inactive are the calls of the source.

Some test systems named below: NCI-H322M lung; HOP-62 NSCLC; NCI-H460 lung; HOP-92 NSCLC; NCI-H522 lung; A549/ATCC NSCLC; 786-0 renal; COLO 205 colon; DU-145 prostate.
Holding throughout (assay): NCI-60 one-dose screen, 48 h (100 = growth as untreated, 0 = no growth, -100 = all killed)
Settings in all cases: 10 µM unless noted

For `CCN1C(=S)N(CC)C2C1NN=C1SC(c3ccccc3)=CC(=O)N12` (stereo not drawn), the growth with NCI-H322M lung was 110%; in the assay on HOP-62 NSCLC, 100%; with NCI-H460 lung it was 117%; in the assay on HOP-92 NSCLC, 103%; in the assay with NCI-H522 lung, 94.5%; in the assay on A549/ATCC NSCLC, 101%. Further, the growth was 104% with 786-0 renal, 115% in the assay with COLO 205 colon and 117% in the assay with DU-145 prostate.

For the molecule `O=C1c2c(c3c4cccnc4[nH]c3c3ccc4ccccc4c23)C(=O)N1CCO`, the growth in the assay with NCI-H322M lung is 95%; with HOP-62 NSCLC, 64.5%; in the assay on NCI-H460 lung it was 17.6%; in the assay on HOP-92 NSCLC, 129%; with NCI-H522 lung, 52.8%; in the assay with A549/ATCC NSCLC, 78.3%. Also, the figures for the growth with 786-0 renal, in the assay with COLO 205 colon and in the assay on DU-145 prostate were 84%, 78.4% and 87.2%, respectively.

For `O=C(N/N=C/c1ccc([N+](=O)[O-])o1)c1[nH]c2ccc(Br)cc2c1-c1ccccc1`, the growth in the assay with NCI-H322M lung is 41.2%; in the assay on NCI-H460 lung, -31.4% (active); in the assay with HOP-92 NSCLC, -4.17% (active); in the assay with NCI-H522 lung, -26.3% (active); in the assay on A549/ATCC NSCLC, 21.6%; in the assay on 786-0 renal it was -5.08% (active). The growth in the assay with COLO 205 colon is 5.51% (active); in the assay with DU-145 prostate it was 16.2%.

Regarding `CS(=O)(=O)c1ccc(-c2nc3ccccn3c2/C=N/Nc2nc(-c3ccc(Cl)cc3)cs2)cc1`, the growth was 111% with NCI-H322M lung; 109% with HOP-62 NSCLC; 102% in the assay with NCI-H460 lung; 96.4% in the assay on HOP-92 NSCLC; 96.2% in the assay with NCI-H522 lung; 79.8% in the assay with 786-0 renal. In addition, the growth is 112% in the assay with COLO 205 colon and 106% in the assay on DU-145 prostate.

On to `COc1cc(/C=C/C(=O)c2cc(OC)c(OC)c(OC)c2)ccc1Oc1nc(NCCO)nc(N2CCOCC2)n1`, for which the growth with NCI-H322M lung is 24%; in the assay with HOP-62 NSCLC it was 1.11% (active); in the assay with NCI-H460 lung it was -51.6% (active); in the assay with HOP-92 NSCLC it was 13.5%; in the assay on NCI-H522 lung, -11.1% (active); in the assay on A549/ATCC NSCLC it was 6.84% (active). In addition, the growth is -5.28% (active) in the assay on 786-0 renal, 3.69% (active) in the assay with COLO 205 colon and 12.6% in the assay with DU-145 prostate.

As for `c1ccc(CNc2ncnc3ccc(-c4cnc5[nH]ncc5c4)cc23)cc1`, the growth in the assay on NCI-H322M lung was 59.3%; in the assay on HOP-62 NSCLC, 60.7%; with NCI-H460 lung, 65.7%; in the assay with HOP-92 NSCLC, 57.9%; with NCI-H522 lung, 60.9%; in the assay on A549/ATCC NSCLC, 37.5%. Also, the growth with 786-0 renal was 61.8%; with COLO 205 colon it was 94%; in the assay with DU-145 prostate, 49.6%.

For `COc1ccc(-c2nn3c(-c4ccccc4F)nnc3s2)cc1`, the growth with NCI-H322M lung is 75%; in the assay with HOP-62 NSCLC, 67.5%; in the assay with NCI-H460 lung it was 30%; in the assay with HOP-92 NSCLC, 76.9%; with NCI-H522 lung, 20.2%; in the assay with A549/ATCC NSCLC it was 56.6%. Moreover, the growth in the assay with 786-0 renal was 72.5%; with COLO 205 colon, 41.6%; in the assay with DU-145 prostate, 72.2%.

In the case of `C[C@@H](Nc1c(C#N)cnc2ccc(-c3cnc(N)nc3)cc12)c1ccccc1`, the growth was -6.52% (active) in the assay on NCI-H322M lung; 31.1% with HOP-62 NSCLC; 13.3% with NCI-H460 lung; -10.5% (active) with HOP-92 NSCLC; -2.38% (active) in the assay on NCI-H522 lung; 13.5% in the assay with 786-0 renal. Also, the growth in the assay with COLO 205 colon was 17.3%; in the assay with DU-145 prostate, 12.8%.

In the case of `Clc1ccc2c(NCCCn3ccnc3)c3oc4ccccc4c3nc2c1`, the growth with NCI-H322M lung is 40.7%; with HOP-62 NSCLC, 65.9%; in the assay with NCI-H460 lung, -7.61% (active); in the assay on HOP-92 NSCLC it was 33.1%; in the assay on NCI-H522 lung it was 44%; in the assay with A549/ATCC NSCLC it was 34.4%. Moreover, the growth in the assay on 786-0 renal is -9.95% (active); in the assay with COLO 205 colon, 31.8%; with DU-145 prostate, 24.6%.

As to `N#Cc1ccc(/C=N/NC(=O)c2[nH]c3ccc(Br)cc3c2-c2ccccc2)s1`, the growth was 45.9% in the assay with NCI-H322M lung; 26.9% with HOP-62 NSCLC; 3.12% (active) with NCI-H460 lung; 33.9% with HOP-92 NSCLC; -22.7% (active) in the assay on NCI-H522 lung; 22.4% in the assay with A549/ATCC NSCLC. Further, the growth was 10.2% with 786-0 renal, -13.3% (active) with COLO 205 colon and 19.3% in the assay with DU-145 prostate.

On to `CS(=O)(=O)Nc1ccc(-c2nn(-c3ccc(S(C)(=O)=O)cc3)cc2/C=C/C(=O)c2ccc(NC(=O)CO[N+](=O)[O-])cc2)cc1`, for which the growth is 102% with NCI-H322M lung; 100% with HOP-62 NSCLC; 110% in the assay on NCI-H460 lung; 103% with HOP-92 NSCLC; 99.1% in the assay with NCI-H522 lung; 101% with A549/ATCC NSCLC. In addition, the growth is 102% with 786-0 renal, 114% in the assay on COLO 205 colon and 116% in the assay on DU-145 prostate.

With `Cc1cc(=O)oc2cc(OCCCOc3ccc(/C=C/C(=O)Nc4ccc(Cl)cc4)cc3)ccc12`, the growth in the assay with NCI-H322M lung was 83%; in the assay on HOP-62 NSCLC it was 90.2%; with NCI-H460 lung it was -6.83% (active); in the assay on HOP-92 NSCLC, 25.2%; with NCI-H522 lung, 82.6%; in the assay with A549/ATCC NSCLC, 28.6%. Further, the growth with 786-0 renal is 46.4%; in the assay with COLO 205 colon it was 68.2%; with DU-145 prostate, 73.6%.

`CNC(=O)c1cc(-c2ccc(NC(=O)Nc3ccc(N4CCN(C)CC4)c(C(F)(F)F)c3)cc2)nc2cccnc12`: the growth with NCI-H322M lung was -78.4% (active); with NCI-H460 lung, -76.3% (active); in the assay on HOP-92 NSCLC it was 79.5%; in the assay on NCI-H522 lung it was -71.9% (active); in the assay with A549/ATCC NSCLC it was -81.9% (active); with 786-0 renal, -97.1% (active). For the same molecule, the values for the growth in the assay with COLO 205 colon and with DU-145 prostate were -41% (active) and -81.7% (active), respectively.
